The target of assay [1] is Tyrosine-protein kinase CSK (Homo sapiens) (UniProt P41240). The note with it: at 1 µM.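 Further: each value is an averaged inhibition reading.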
Assay [2] has as its target T1, Discoidin domain-containing receptor 2 (Homo sapiens) (UniProt Q16832).
T1 sequence (whole entry): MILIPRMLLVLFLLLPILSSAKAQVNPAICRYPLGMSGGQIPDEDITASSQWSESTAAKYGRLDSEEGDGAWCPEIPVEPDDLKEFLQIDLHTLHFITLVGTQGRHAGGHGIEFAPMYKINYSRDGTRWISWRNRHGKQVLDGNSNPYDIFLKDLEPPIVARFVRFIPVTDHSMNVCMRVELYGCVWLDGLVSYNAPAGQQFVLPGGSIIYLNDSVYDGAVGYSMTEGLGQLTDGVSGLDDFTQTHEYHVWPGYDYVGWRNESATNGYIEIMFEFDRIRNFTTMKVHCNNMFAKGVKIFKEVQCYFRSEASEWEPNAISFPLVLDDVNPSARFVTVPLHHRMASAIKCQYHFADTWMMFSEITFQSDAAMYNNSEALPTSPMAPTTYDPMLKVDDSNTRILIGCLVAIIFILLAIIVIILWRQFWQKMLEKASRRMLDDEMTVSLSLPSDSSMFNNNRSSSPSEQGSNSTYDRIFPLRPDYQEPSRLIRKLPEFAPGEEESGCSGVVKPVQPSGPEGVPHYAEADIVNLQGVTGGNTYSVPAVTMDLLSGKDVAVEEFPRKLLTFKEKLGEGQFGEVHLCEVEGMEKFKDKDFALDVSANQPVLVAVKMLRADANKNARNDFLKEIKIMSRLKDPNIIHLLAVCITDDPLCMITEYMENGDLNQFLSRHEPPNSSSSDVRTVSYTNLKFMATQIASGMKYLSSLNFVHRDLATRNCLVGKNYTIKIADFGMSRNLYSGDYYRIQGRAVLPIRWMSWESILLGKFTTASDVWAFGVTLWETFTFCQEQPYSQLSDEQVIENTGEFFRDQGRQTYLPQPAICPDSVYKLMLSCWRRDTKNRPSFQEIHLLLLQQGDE
The conditions noted are these: at 0.1 µM.

The target of assay [3] is T1, Discoidin domain-containing receptor 2 (Homo sapiens). The conditions noted are these: at 1 µM.
Assay [4] deals with Epidermal growth factor receptor (Homo sapiens) (UniProt P00533). The conditions noted are these: at 0.1 µM.
The target is the same in assay [5]. The note with it: at 1 µM.
The test system of assay [6] is Epidermal growth factor receptor (Homo sapiens), P00533 [L858R]. The note with it: at 0.1 µM.
The test system is the same in assay [7]. The conditions noted are these: at 1 µM.
In assay [8] the test system is Epidermal growth factor receptor (Homo sapiens), P00533 [L861Q]. The note with it: at 0.1 µM.
Assay [9] shares this test system. The note with it: at 1 µM.
Assay [10] deals with Epidermal growth factor receptor (Homo sapiens), P00533 [T790M]. The conditions noted are these: at 0.1 µM.
Sequence of Epidermal growth factor receptor (Homo sapiens), P00533 [T790M] (P00533 whole entry T790M): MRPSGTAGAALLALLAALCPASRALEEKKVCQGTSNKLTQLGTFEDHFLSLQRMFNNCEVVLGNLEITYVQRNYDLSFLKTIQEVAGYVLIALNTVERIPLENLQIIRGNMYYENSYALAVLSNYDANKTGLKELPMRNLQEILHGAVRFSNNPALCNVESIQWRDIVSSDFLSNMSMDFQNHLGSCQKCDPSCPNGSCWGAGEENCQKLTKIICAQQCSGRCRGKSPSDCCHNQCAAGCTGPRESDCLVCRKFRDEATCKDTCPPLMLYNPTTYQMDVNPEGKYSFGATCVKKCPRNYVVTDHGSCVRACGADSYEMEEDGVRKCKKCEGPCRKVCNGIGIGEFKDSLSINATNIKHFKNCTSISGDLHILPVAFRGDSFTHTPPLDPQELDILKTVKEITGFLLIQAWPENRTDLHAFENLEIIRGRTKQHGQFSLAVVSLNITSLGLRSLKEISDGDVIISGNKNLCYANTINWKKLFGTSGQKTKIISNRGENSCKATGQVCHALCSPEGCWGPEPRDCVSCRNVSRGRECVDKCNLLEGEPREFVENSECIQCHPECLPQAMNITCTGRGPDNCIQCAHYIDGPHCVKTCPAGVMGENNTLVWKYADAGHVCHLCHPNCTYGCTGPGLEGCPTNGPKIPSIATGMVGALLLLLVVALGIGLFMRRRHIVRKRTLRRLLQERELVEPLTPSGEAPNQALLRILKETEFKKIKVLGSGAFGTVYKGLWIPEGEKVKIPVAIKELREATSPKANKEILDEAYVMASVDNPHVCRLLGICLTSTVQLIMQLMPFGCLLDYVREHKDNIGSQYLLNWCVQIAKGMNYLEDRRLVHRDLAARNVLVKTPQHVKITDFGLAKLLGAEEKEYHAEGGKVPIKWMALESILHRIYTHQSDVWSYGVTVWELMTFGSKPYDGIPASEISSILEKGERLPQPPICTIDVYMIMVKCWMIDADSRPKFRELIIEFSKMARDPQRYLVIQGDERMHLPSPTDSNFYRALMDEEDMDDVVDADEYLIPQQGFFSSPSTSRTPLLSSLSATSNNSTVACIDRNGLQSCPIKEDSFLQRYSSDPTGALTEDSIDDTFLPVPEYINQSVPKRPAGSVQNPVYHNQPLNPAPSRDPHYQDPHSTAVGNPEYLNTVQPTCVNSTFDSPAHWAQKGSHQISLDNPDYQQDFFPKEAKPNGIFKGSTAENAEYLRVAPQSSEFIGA

Sequence of Epidermal growth factor receptor (Homo sapiens) (P00533 whole entry): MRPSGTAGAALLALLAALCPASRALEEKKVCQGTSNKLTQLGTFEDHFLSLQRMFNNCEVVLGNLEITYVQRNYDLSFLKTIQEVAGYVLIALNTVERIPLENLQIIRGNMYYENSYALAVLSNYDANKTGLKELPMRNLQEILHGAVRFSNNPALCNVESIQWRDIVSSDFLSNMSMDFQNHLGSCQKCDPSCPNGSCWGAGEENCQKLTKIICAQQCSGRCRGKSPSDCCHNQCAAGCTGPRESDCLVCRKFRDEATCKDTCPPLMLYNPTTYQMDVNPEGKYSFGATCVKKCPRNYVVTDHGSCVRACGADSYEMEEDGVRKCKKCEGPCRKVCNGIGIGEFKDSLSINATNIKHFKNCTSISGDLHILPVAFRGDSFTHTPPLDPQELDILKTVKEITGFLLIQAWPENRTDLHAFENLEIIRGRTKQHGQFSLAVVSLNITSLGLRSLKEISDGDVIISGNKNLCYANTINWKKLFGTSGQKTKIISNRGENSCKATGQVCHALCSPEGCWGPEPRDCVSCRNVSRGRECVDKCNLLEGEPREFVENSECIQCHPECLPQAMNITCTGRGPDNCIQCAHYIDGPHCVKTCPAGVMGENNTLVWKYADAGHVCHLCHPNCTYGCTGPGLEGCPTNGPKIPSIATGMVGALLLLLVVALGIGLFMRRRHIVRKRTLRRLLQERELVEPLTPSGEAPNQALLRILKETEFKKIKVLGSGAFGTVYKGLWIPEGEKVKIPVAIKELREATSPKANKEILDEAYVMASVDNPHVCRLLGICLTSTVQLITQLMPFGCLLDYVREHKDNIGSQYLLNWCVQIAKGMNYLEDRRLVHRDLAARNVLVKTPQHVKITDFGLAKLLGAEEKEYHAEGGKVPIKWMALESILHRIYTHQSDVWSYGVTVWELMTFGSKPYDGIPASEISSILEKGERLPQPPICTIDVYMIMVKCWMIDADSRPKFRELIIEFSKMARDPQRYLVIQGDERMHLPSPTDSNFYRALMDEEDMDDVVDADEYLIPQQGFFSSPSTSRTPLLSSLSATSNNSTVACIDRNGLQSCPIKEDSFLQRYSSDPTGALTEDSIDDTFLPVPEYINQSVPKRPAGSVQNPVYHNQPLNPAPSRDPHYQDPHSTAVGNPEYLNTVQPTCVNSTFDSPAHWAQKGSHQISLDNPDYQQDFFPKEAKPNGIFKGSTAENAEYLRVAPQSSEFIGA
Sequence of Epidermal growth factor receptor (Homo sapiens), P00533 [L861Q] (P00533 whole entry L861Q): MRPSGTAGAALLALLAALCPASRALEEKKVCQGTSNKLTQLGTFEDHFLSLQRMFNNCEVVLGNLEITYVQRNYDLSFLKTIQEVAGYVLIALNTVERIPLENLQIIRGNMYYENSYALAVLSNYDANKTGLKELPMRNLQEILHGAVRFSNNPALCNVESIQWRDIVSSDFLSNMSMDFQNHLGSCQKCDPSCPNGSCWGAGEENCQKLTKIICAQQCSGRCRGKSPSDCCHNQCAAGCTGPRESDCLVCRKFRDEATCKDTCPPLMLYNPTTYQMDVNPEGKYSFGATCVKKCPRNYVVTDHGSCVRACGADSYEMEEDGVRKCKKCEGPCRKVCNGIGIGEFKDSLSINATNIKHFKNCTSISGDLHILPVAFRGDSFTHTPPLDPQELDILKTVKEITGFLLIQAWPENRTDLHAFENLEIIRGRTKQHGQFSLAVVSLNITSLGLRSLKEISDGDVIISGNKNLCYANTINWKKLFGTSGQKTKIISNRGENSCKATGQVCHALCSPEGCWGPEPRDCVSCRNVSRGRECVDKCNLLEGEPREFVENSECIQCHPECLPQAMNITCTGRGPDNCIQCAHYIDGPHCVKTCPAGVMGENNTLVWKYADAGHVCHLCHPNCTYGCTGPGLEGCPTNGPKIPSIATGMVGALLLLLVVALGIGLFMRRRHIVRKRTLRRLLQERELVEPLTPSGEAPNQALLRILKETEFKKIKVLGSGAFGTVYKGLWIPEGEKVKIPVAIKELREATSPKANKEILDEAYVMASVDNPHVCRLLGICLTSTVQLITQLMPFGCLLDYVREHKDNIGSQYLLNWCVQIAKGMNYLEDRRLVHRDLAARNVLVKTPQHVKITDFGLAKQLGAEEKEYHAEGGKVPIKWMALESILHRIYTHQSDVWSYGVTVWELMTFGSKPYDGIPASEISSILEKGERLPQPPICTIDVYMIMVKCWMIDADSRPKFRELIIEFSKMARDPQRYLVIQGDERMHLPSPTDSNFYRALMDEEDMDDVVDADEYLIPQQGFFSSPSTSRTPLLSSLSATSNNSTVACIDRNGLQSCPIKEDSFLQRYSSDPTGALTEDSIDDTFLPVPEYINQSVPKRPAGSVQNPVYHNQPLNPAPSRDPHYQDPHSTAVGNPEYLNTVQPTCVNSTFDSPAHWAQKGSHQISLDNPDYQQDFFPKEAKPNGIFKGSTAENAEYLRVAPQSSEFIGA
Sequence of Tyrosine-protein kinase CSK (Homo sapiens) (P41240 2-450 limits assumed): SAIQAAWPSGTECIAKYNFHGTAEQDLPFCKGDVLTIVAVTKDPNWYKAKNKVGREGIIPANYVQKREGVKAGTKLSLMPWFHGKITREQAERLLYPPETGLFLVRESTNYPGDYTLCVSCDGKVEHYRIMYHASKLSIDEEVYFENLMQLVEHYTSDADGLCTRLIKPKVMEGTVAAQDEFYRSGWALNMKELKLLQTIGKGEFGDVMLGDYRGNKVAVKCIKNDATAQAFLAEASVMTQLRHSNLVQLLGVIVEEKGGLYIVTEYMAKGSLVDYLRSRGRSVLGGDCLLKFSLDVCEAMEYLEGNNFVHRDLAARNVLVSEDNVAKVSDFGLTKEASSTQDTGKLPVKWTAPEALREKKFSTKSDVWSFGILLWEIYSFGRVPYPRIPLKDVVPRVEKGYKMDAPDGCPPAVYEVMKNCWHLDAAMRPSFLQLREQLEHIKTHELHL

Regarding `NC(=O)Cc1ccccc1Oc1nccc(-c2c(-c3ccc(F)cc3)ncn2C2CCNCC2)n1`, the inhibition in [1] came out at 0.29%; in assay [2] it was 0.48%; in [3], 0.75%; in [4], 2.22%; in assay [5] it was 4.51%; in assay [6], 2.34%. The inhibition in [7] was 8.03%; in assay [8], 1.25%; in [9] it was -0.04%; in assay [10] it was 0.99%.
In the case of `CNC(=O)c1cncc(/C=C/c2c(C)cccc2C)c1`, the inhibition in assay [1] is 24.6%; in assay [2], 7.93%; in assay [3] it was 36.8%; in assay [4], -2.83%; in assay [5] it was 5.96%; in assay [6], 7.48%. Also, the inhibition in assay [7] was 41.4%; in assay [8], 1.86%; in [9], 8.46%; in assay [10], -0.41%.
`COc1cc(Nc2ncc3c(C)nc(-c4cccc(Oc5ccccc5)c4)n3n2)cc(OC)c1OC`: the inhibition in [1] was 0.83%; in assay [2], 1.95%; in [3], 0.6%; in assay [4], -0.83%; in [5], 3.44%; in assay [6] it was 2.38%. In addition, the inhibition is 1.65% in [7], 0.98% in assay [8], -0.89% in assay [9] and 1.28% in assay [10].
Consider `NS(=O)(=O)c1ccc(Nc2cc(-c3ccc(O)c(F)c3)n[nH]2)cc1`, for which the inhibition was -6.35% in assay [1]; -0.38% in assay [2]; 18.8% in assay [3]; 0.49% in [4]; 3.68% in assay [5]; -2.81% in assay [6]. Further, the inhibition in assay [7] was -2%; in assay [8] it was -1.84%; in assay [9], 0.29%; in assay [10] it was -1.07%.
With `Cc1nnc(-c2ccc(C)c(-c3ccc(C(=O)NCc4ccc(Cl)cc4)cc3)c2)o1`, the inhibition in [1] is 5.62%; in [2] it was 0.22%; in assay [3] it was -0.21%; in [4] it was -3.58%; in assay [5], -0.27%; in assay [6], 1.36%. Further, the inhibition in assay [7] was 2.71%; in assay [8] it was 2.71%; in [9], 1.09%; in assay [10] it was 0.7%.
For the compound `C[C@@H](Oc1cc(-n2cnc3ccc(OCC4CCN(C)CC4)cc32)sc1C(N)=O)c1ccccc1Cl`, the inhibition was determined as 3.59% in [1]; 2.64% in assay [2]; 8.53% in assay [3]; 3.04% in [4]; 3.73% in assay [5]; 4.5% in [6]. For the same compound, the inhibition in [7] worked out at 19.8%; in assay [8], 1.43%; in [9] it was 5.89%; in assay [10], 1.15%.
Regarding `COc1ccc(-c2ccc3c(NC(=O)C4CC4)n[nH]c3n2)cc1`, the inhibition in assay [1] is 4.87%; in assay [2], 0.86%; in assay [3] it was 0.84%; in assay [4], 0.14%; in [5], 0.71%; in assay [6] it was -1.64%. Also, the inhibition in assay [7] was 3.91%; in assay [8], -0.19%; in [9], 2.45%; in [10] it was -0.2%.
Consider `O=C(Nc1n[nH]c2nc(-c3ccco3)ccc12)C1CC1`, for which the inhibition is 4.82% in assay [1]; 5.94% in assay [2]; 7.53% in assay [3]; 2.44% in assay [4]; 4.53% in assay [5]; -0.69% in assay [6]. For the same compound, the inhibition in assay [7] came to 4.35%; in [8], 1.04%; in assay [9] it was 1.77%; in assay [10], 0.31%.
Consider `CCC(=O)Nc1ccc(C)c(-c2ccc(C(=O)NCC3CC3)cc2)c1`, for which the inhibition in assay [1] amounted to 4.34%; in [2], 1.85%; in assay [3] it was 2.57%; in [4], 6.56%; in assay [5] it was 6.12%; in [6] it was 2.49%. Moreover, the inhibition in assay [7] came to 5.47%; in [8], 3.28%; in assay [9], 4.44%; in [10], 0.82%.
Regarding `Clc1ccc(CNc2nccc(-c3cnn4ncccc34)n2)cc1`, the inhibition in [1] came out at 2.58%; in assay [2], 1.86%; in [3], 4.61%; in [4] it was 0.75%; in assay [5], 3.24%; in assay [6], 3.13%. Besides, the inhibition in assay [7] was 5.2%; in assay [8], -1.04%; in assay [9] it was 0.71%; in assay [10], 0.11%.
With `O=C(Nc1n[nH]c2cc(-c3ccccc3)ccc12)C1CC1`, the inhibition in assay [1] amounted to 4.74%; in [2], 1.43%; in assay [3], 5.94%; in [4], 3.06%; in assay [5], 6.49%; in [6] it was 2.84%. Besides, the inhibition amounted to 5.13% in assay [7], 4.05% in assay [8], 0.82% in [9] and 2.65% in assay [10].
Turning to `COc1ccc2cc(-c3c(-c4ccncc4)nc(-c4ccc([S+](C)[O-])cc4C)n3C)ccc2c1` (stereo not given), the inhibition in assay [1] is -1.23%; in assay [2] it was -2.64%; in assay [3], -4.31%; in assay [4], 2.02%; in assay [5], 7.54%; in assay [6], -1.17%. Besides, the inhibition is 5.96% in assay [7], -0.12% in assay [8], 9.44% in assay [9] and -0.7% in [10].
On to `COc1cc(N2CCN(C(C)C)CC2)ccc1Nc1nc(Nc2ccc(F)cc2C(=O)NC[C@@H](O)CO)c2cc[nH]c2n1`, for which the inhibition in [1] was 6.92%; in assay [2], 0.31%; in assay [3], 1.21%; in assay [4] it was -0.53%; in [5], 0.84%; in [6], 0.89%. Further, the inhibition came out at 11.2% in assay [7], 5.68% in [8], 8.58% in assay [9] and 4.54% in assay [10].
As for `NS(=O)(=O)c1ccc(N/N=C2\C(=O)Nc3ccc(C(=O)NCCCn4ccnc4)cc32)cc1`, the inhibition was 6.51% in assay [1]; 0.72% in [2]; 1.93% in assay [3]; 3.44% in assay [4]; 5.59% in assay [5]; 0.2% in assay [6]. Further, the inhibition is 6.95% in assay [7], 1.73% in assay [8], 5.08% in assay [9] and 2.53% in assay [10].
On to `Nc1nccc(-c2c(-c3ccc(F)cc3)ncn2C2CCC(O)CC2)n1` (stereo not given), for which the inhibition in assay [1] is -0.86%; in assay [2] it was -0.26%; in assay [3] it was 13.3%; in [4], 4.04%; in assay [5], 35.7%; in assay [6], 18.4%. Also, the inhibition is 76.8% in assay [7], 4.44% in assay [8], 33.2% in [9] and -1.86% in assay [10].
In the case of `COc1cc2ncn(-c3cc(OCCc4ccccc4)c(C(N)=O)s3)c2cc1OC`, the inhibition worked out at 2.94% in assay [1]; 0.75% in [2]; 2.48% in assay [3]; 7.08% in [4]; 7.65% in assay [5]; 2.45% in assay [6]. Also, the inhibition in [7] was 9.43%; in [8] it was 0.8%; in [9], 0.3%; in assay [10], 0.19%.
For `CN(C)c1ccc2c(c1)/C(=C/Nc1ccc(S(N)(=O)=O)cc1)C(=O)N2`, the inhibition in assay [1] worked out at 0.76%; in assay [2], 1.03%; in assay [3], 2.54%; in [4] it was 9.33%; in assay [5], 11.9%; in assay [6], 1.25%. Moreover, the inhibition in [7] stood at 5.83%; in assay [8], 1.24%; in [9] it was 2.51%; in assay [10], 0.31%.

Values taken from ChEMBL document CHEMBL1961873, “Compounds: GSK PKIS; Assays: Nanosyn kinase panel” (2012).
